# Results reported in PubChem BioAssay (EPA / NIEHS).
# Inconclusive results are not listed. The source made the active and inactive calls. Rule for the calls: active = hit-call score of the fitted dose curve at least 0.9, where 1 is the maximum; inconclusive = response in the unintended direction; inactive = score below 0.9.
# Molecular target: Nucleoli Translocation, AR (gene 367) (UniProt P10275)
# Assay: UPITT_HCI_U2OS_AR_TIF2_Nucleoli_Agonist: University of Pittsburgh U2OS Androgen Receptor-Transcriptional Intermediary Factor 2 (AR-TIF2) Agonism High Content Imaging Assay for Nucleoli Translocation (AID 2283998)
# Source text: UPITT_AR_TIF2_PPIB is a cell-based, high-content imaging assay that uses U2OS, a human osteosarcoma cell line, expressing a human androgen receptor fused to red fluorescent protein and the coactivator TIF2 fused to green fluorescent protein. UPITT_HCI_U2OS_AR_TIF2_Nucleoli_Agonist is one of four assay components measured from the UPITT_AR_TIF2_PPIB assay. It is designed to make measurements of red fluorescence localized in the nucleolar region of the cell nucleus as detected with high-content fluorescent imaging.Data from the assay component UPITT_HCI_U2OS_AR_TIF2_Nucleoli_Agonist was analyzed into 1 assay endpoint. This assay endpoint, UPITT_HCI_U2OS_AR_TIF2_Nucleoli_Agonist, was analyzed in the positive analysis fitting direction relative to DMSO as the baseline of activity. Using a type of binding reporter, measures of receptor for gain-of-signal activity can be used to understand the binding at the pathway-level as it relates to the gene AR.
# Daughter plates containing 2 uL of 10 mM compounds in DMSO were prepared and replicated from the 384-well Library of Pharmacologically Active Compounds (LOPAC) master plates using the Bravo outfitted with a 384-well transfer head. Aluminum adhesive plate seals were applied with an Abgene Seal-IT 100 (Rochester, NY) plate sealer, and the plates were stored at -20 C in a Matrical MatriMinistore (Spokane, WA) automated compound storage and retrieval system. For screening, LOPAC daughter plates were withdrawn from -20C storage, thawed to ambient temperature, centrifuged 1-2 min at 50 g, and the plate seals were removed before the transfer of 98 uL of serum-free tissue culture medium (SFM) into wells using the BioTek Microflo liquid handler (BioTek, Winooski, VT) to generate a 200 uM intermediate stock concentration of library compounds (2.0% DMSO). The diluted compounds were mixed by repeated aspiration and dispensation using a 384-well P30 dispensing head on the Evolution P3 (EP3) liquid handling platform (PerkinElmer, Waltham, MA) and then 5 uL of diluted compounds was transferred to the wells of assay plates. In the LOPAC screen, compounds were individually tested at a final concentration of 20 uM (0.2% DMSO). After the diluted compounds had been transferred from the daughter plates to the primary HCS assay plates, aluminum adhesive plate seals were applied and the diluted daughter plates were stored frozen at -20C. To confirm active compounds identified in the primary screen, we withdrew the LOPAC daughter plates containing the 200 uM intermediate concentration of library compounds (2.0% DMSO) from -20C storage, thawed them to ambient temperature, centrifuged them for 1-2 min at 50 g, and removed the plate seals. A work list was generated to direct the Multiprobe Janus liquid handling platform (PerkinElmer) to cherry pick 75 uL from the wells of the diluted daughter plates that were flagged active in the primary screen and to reformat these into a 384-well plate hit confirmation daughter plate. Five microliters of primary HCS active compounds was then transferred into triplicate wells of assay plates using a 384-well P30 dispensing head on the Evolution P3 (EP3) liquid handling platform (PerkinElmer). […] Daughter plates containing 2 uL of the serially diluted compounds in DMSO were prepared and replicated from the 384-well serial dilution master plates using the Bravo outfitted with a 384-well transfer head. Aluminum adhesive plate seals were applied and plates were stored at -20C. For testing in the bioassays, daughter plates were withdrawn from -20C storage, thawed to ambient temperature, centrifuged for 1-2 min at 50 g, and the plate seals were removed before the transfer of 38 uL of SFM into wells using the BioTek Microflo liquid handler (BioTek) to generate an intermediate stock concentration of library compounds ranging from 1.95 to 500 uM (5.0% DMSO). […]
# Chain of Nucleoli Translocation, AR (gene 367) (P10275 whole entry, looked up): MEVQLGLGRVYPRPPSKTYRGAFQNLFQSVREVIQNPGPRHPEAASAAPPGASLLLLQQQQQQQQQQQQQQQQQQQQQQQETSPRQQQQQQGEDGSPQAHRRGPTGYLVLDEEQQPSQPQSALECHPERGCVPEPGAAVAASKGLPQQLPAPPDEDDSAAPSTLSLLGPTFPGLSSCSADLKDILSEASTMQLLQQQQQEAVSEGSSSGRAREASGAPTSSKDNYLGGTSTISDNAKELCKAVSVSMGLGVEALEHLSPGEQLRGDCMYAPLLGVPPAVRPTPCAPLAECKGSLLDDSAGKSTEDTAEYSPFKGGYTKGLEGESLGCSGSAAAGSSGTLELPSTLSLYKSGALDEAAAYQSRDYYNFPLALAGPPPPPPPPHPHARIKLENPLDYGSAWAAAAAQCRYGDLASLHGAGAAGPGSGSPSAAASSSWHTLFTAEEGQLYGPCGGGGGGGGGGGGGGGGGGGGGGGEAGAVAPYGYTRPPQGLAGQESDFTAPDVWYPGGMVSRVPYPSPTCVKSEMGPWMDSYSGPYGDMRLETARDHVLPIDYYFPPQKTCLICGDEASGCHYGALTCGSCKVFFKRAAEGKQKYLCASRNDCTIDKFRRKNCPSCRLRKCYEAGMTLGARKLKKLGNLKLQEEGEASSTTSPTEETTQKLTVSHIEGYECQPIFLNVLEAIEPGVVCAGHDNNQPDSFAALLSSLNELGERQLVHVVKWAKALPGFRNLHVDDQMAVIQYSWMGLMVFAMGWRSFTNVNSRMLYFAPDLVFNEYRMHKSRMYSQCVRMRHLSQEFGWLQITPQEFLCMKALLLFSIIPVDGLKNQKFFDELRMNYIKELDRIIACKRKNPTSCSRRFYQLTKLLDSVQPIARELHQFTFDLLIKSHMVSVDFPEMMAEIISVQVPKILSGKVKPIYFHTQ
SMILES,outcome,AC50
CCNc1ccccc1,inactive,–
C1N2CN3CN1CN(C2)C3,inactive,–
CCCN(C1CCN(C(=O)C2CCNCC2)CC1)[C@@H]1CCc2ccc(OC)cc2C1,inactive,–
CCCCCCc1ccc(O)cc1O,–,14.2 µM (active)
Cc1ccc(O)cc1,inactive,–
CC1(C)C(=O)N(Br)C(=O)N1Br,inactive,–
CCCCC(CC)COC(=O)c1ccc(C(=O)OCC(CC)CCCC)cc1 (configuration not stated),inactive,–
O=C(O)c1cccc(N(Cc2cccnc2)c2ccc(OC(F)F)c(OC(F)F)c2)c1,inactive,–
Fc1ccccc1[C@@H](F)COC1CCC(Nc2ncnc3[nH]ncc23)CC1 (some centres not stated),inactive,–
Oc1ccc2c(c1)-c1ccccc1C2,–,76.6 µM (active)
CC(C)=CCCC(C)CCO (configuration not stated),inactive,–
Cc1ccc(N)cc1O,inactive,–
